Experimental data from PubChem BioAssay AID686979 (National Center for Advancing Translational Sciences (NCATS), 2013).
Hit rate of the full screen: of about 420,000 compounds, about 50,000 (12%) were called active. Roughly 26% stayed inconclusive and do not appear here. Calls come from the whole dose curve; as a rule, active = well fitted inhibition curve with a large enough effect; inconclusive = small, poorly fitted or top-dose-only effect; inactive = flat fitted curve, though single readings scatter. What follows is part of a selection rich in actives, with near analogues and random picks from the rest. A call without a number means that no potency is given here.

test: qHTS for Inhibitors of human tyrosyl-DNA phosphodiesterase 1 (TDP1): qHTS in cells in presence of CPT; conditions: chicken DT40 Tdp1-/-;hTDP1 cells + 20 nM CPT, ATP luminescence, 48 h; series mostly up to 46.2 µM; note: nearly all actives have a fitted effect of over 55% in size
In short: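 Chicken DT40 Tdp1-/- cells stably complemented with human TDP1 were seeded at 400 cells/well in medium containing 20 nM camptothecin, exposed to pin-transferred compounds, and grown at 37 °C for at least 48 hr. Viability was read as ATP luminescence.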
Potency is the fitted concentration of half-maximal effect.

Compound	Potency
CCOc1cc(NC(=S)NCc2ccco2)c(OCC)cc1NC(=O)c1ccco1	inactive
N#Cc1c(NC(=O)CCCl)sc2c1CCCCC2	18.4 µM (active)
CC1CC(C)CN(C(=O)C2CC(=O)N(c3ccc(F)cc3)C2)C1 (stereo not drawn)	inactive
Cc1cc(C)nc(N/N=C/c2ccc([N+](=O)[O-])o2)n1	23.1 µM (active)
Cc1ccc(Nc2cc(=O)n(C3CCCCC3)c(=O)[nH]2)cc1C	inactive
CCc1cc2c(NC(Cc3ccccc3)C(=O)O)ncnc2s1 (stereo not drawn)	inactive
CCn1c(C(O)c2cc(OC)ccc2OC)nc2ccccc21 (stereo not drawn)	inactive
Cc1ccc(NC(=O)Nc2nnc(-c3ccncc3)s2)cc1	18.4 µM (active)
Cc1ccc(N2C(=O)C3C4C=CC(CC4)C3C2=O)cc1Br (stereo not drawn)	inactive
Cc1ccc(C2(C)NC(=O)N(CC(=O)Nc3ccccc3C(=O)N3CCCCC3)C2=O)cc1 (stereo not drawn)	inactive
O=C1/C(=C/c2ccc3c(c2)OCO3)Oc2cc(OCC(=O)N3CC(O)C[C@H]3C(=O)O)ccc21 (stereo partly drawn)	inactive
O=C(NC1CCCCC1)C1CC(=O)N(CCc2ccccc2)C1 (stereo not drawn)	inactive
O=C(C[C@H]1C[C@H](C(=O)N2CCOCC2)[C@@]2(CCC3CCCC3)c3[nH]c4ccc(Cl)cc4c3CCN2C1=O)NCc1ccco1	20.6 µM (active)
O=C(CSc1nc2ccc([N+](=O)[O-])cc2[nH]1)c1ccc(Cl)cc1	inactive
Cc1ccc(-c2c(N)nc3ncccn23)cc1	inactive
CC1CCN(CC(O)COc2ccc(C(=O)c3ccccc3)cc2)CC1 (stereo not drawn)	inactive
COc1ccc(N2CCN(C(=S)Nc3ccc(S(N)(=O)=O)cc3)CC2)cc1	inactive
CCCCCNC(=O)c1cccnc1SCC(=O)Nc1ccccc1OC	inactive
CCC(C)N(C(=O)CSc1nnnn1-c1ccccc1OC)C1CCS(=O)(=O)C1 (stereo not drawn)	inactive
COc1ccc(NC(=O)CCNC(=O)Cn2ccc3ccccc3c2=O)c(OC)c1	inactive
OCC(O)C1OCOC(C(O)CO)C1O (stereo not drawn)	inactive
CSc1ccccc1NC(=O)Cc1ccc(Br)cc1	inactive
Cc1ccc(C2=NN(C)c3nc4ccccc4n3C2)cc1	18.4 µM (active)
CCc1nnc(NC(=O)/C=C/c2ccc(C)o2)s1	inactive
CCOC(=O)N1CCN(CC(=O)c2c(C)[nH]c3ccccc23)CC1	18.4 µM (active)
CCCN1CCN(CCCNC(=O)Cn2nc(CC)n3c(cc4occc43)c2=O)CC1	inactive

Compound	Potency
O=C(NC(=S)NC1CCSC1=O)c1ccccc1F (stereo not drawn)	inactive
CCCCc1ccc(NC(=O)NCc2cccnc2)cc1	inactive
CCC1CCCCN1CCCNC(=O)C1CCC(Cn2c(=O)[nH]c3ccccc3c2=O)CC1 (stereo not drawn)	inactive
O=C(NCc1ccccc1Cl)C1CCN(S(=O)(=O)c2cccc3nonc23)CC1	inactive
Cc1noc(C)c1S(=O)(=O)N(C)C[C@H]1Oc2ccc(NC(=O)C3CC3)cc2C(=O)N([C@H](C)CO)C[C@@H]1C	inactive
O=C(OCc1nnc(-c2ccccc2)o1)c1ccc2c(c1)C(=O)N(CCc1ccccc1)C2=O	inactive
CC(=O)c1cc(C#N)c(SCC(=O)C(C)(C)C)nc1C	2.82 µM (active)
COc1ccc(C(=O)N(C)CC(O)c2ccccc2)cc1OC1CCN(C(C)=O)CC1 (stereo not drawn)	inactive
CCOC(=O)N1CCC(N2CCOc3ccc(CN4CCC(O)(c5cccnc5)CC4)cc3C2)CC1	inactive
COc1cc(C(=O)N[C@@H](C)C(=O)NCc2ccco2)cc(OC)c1OC	inactive
COC(=O)C1=C(O)/C(=C/c2ccc(OCC(=O)Nc3ccccc3)cc2)N=C1C	inactive
CSc1nc(O)c(Cc2ccccc2)c(=O)[nH]1	inactive
O=C(/C=C/c1c(F)cccc1Cl)Nc1nn[nH]n1	inactive
COCCN1CCn2c(nc3cc(NS(C)(=O)=O)ccc32)C1	inactive
CC(=O)N1CCc2ccc(N)cc21	inactive
CCOc1cc(NC(=O)c2ccco2)c(OCC)cc1NC(=O)COc1ccccc1	4.11 µM (active)
COc1cc(/C=N/NC(=O)CNC(=O)c2ccncc2)ccc1OC(C)=O	inactive
COc1cc(SC)ccc1C(=O)Nc1nc(C)cs1	20.6 µM (active)
CC(=O)c1cccc(NC(=O)CSc2nc3c(c(=O)[nH]2)CCC3)c1	inactive
Cc1ccccc1NC(=O)CSC1=NCCN1	inactive
Cc1ccc(C(=O)Nc2ccccc2F)cc1S(=O)(=O)N1CCOCC1	inactive
CCN(CC(=O)Nc1cc(Cl)ccc1C)C(=O)CN1C(=O)NC2(CCCC2)C1=O	inactive
CC1CCCC(C)N1C(=O)COC(=O)c1ccccc1C(=O)c1ccccc1 (stereo not drawn)	inactive
COCCNc1nc(-c2ccccc2)nc2c1oc1ccccc12	inactive
CCCn1nc(NS(=O)(=O)c2ccc(F)cc2)c2cc3ccccc3nc21	inactive
N/C(=N\OC(=O)/C=C/c1ccccc1)c1ccc(Br)cc1	inactive

Compound	Potency
COc1ccc(CCNC(=O)c2cc(-c3ccc4c(c3)OCO4)on2)cc1OC	inactive
Cc1ccc(O)c(-c2cc(C(=O)NCc3ccccc3)[nH]n2)c1	inactive
COCC(C)n1c(SCc2ccc(C(=O)OC)o2)nc2ccccc2c1=O (stereo not drawn)	7.31 µM (active)
NC(=S)N/N=C/c1ccc([N+](=O)[O-])cc1	inactive
CCOC(=O)[C@]12CCCC=C1N(Cc1ccc(Cl)cc1Cl)C(=O)[C@H](CC(=O)N1CCCCC1)C2	20.6 µM (active)
O=C(CSc1nnc2ccccn12)c1ccccc1	inactive
c1n[nH]c(NCc2ccc3c(c2)OCO3)n1	inactive
COc1ccc(-n2c(SCC(=O)Nc3sc4c(c3C#N)CCCC4)nnc2-c2ccc(O)cc2)cc1	inactive
Cc1ccc(-c2nc3ccccc3[nH]c2=O)cc1	inactive
CCOC(=O)c1ccccc1NC(=S)N1CCC(C(N)=O)CC1	inactive
O=C(Nc1ccc2c(c1)OCCO2)C1c2ccccc2OCC(=O)N1Cc1ccccn1 (stereo not drawn)	inactive
CC(C)(C)c1ccc(C(=O)NCCn2c(N)c(C#N)c3nc4ccccc4nc32)cc1	23.1 µM (active)
O=S(=O)(Cc1nnnn1-c1ccccc1)c1ccccc1	inactive
CC1(C)NC(=O)N(CC(=O)N2CCN(S(=O)(=O)c3ccccc3F)CC2)C1=O	inactive
COc1ccc(Cc2nnc(SCC(=O)Nc3ccc(C)c(C)c3)o2)cc1OC	inactive
CC(C)CCN1CCN(Cc2ccc(C(F)(F)F)cc2)CC1CCO (stereo not drawn)	inactive
CCOC(=O)c1cc(C#N)c(N2CCCCC2)nc1-c1ccccc1	inactive
O=C(C1CCCN(S(=O)(=O)c2ccccc2)C1)N1CCN(c2ccc(F)cc2)CC1 (stereo not drawn)	11.6 µM (active)
Cn1c(CCC(=O)Nc2ccccc2F)nnc1SCC(=O)Nc1ccccc1Cl	inactive
C=CCNC(=O)COC(=O)c1ccccc1C(=O)N(C)C1CCCCC1	inactive
O=C(COC(=O)c1ccc(Br)o1)NC12CC3CC(CC(C3)C1)C2	inactive
CCCC(=O)Nc1ccc2c(c1)nc1n2CCSC1	inactive
Cc1cccc(NC(=O)c2cccc(C(F)(F)F)c2)c1	inactive
COC(=O)c1cc(NC(=O)c2ccco2)ccc1N1CCOCC1	inactive
O=C(O)CN(Cc1ccco1)S(=O)(=O)c1ccc(F)cc1	inactive
O=C(O)C(=Cc1ccccc1[N+](=O)[O-])c1ccccc1	inactive

Compound	Potency
Cc1ccnc(NC(=O)c2ccc(Cl)c([N+](=O)[O-])c2)c1	inactive
Cc1ccc(NC(=O)COc2ccc(/C=C3/NC(=O)NC3=O)cc2)cc1	inactive
Cc1ccc(S(=O)(=O)N2[C@@H](c3ccccc3F)C(C(=O)O)=CC[C@H]2c2ccc(Cl)cc2)cc1	inactive
CCCC[C@H]1COCCS(=O)(=O)N1Cc1cccc(Cl)c1	inactive
CCOc1ccc(C(=O)Nc2ccncc2)cc1	10.3 µM (active)
COc1cccc2c(O)cc(=O)n(C)c12	inactive
Cc1ccc2c(c1)N(CC(=O)NCCCN1CCCCC1)C(=O)c1cccnc1O2	inactive
C=CCn1c(SCC(=O)CC(=O)OCC)nc2cc(C(=O)N3CCC(C(N)=O)CC3)ccc2c1=O	inactive
FC(F)(F)c1nnc2ccc(N3CCN(c4ccccc4)CC3)nn12	inactive
O=C(Cn1c(=O)n(Cc2ccccc2)c(=O)c2sc3ccccc3c21)Nc1ccccc1F	inactive
CCOC(=O)c1sc(NC(=O)CSc2nnc(-c3ccco3)o2)c(C(=O)OCC)c1C	inactive
COc1ccc(NC(=O)CSc2nncc(=O)n2N)cc1OC	inactive
COc1ccccc1N1CC(C(=O)NCCN2C(=O)S/C(=C\c3cccnc3)C2=O)CC1=O (stereo not drawn)	inactive
Cc1ccc(NC(=O)NC(=O)CSc2nnc(-c3ccc(OC(F)F)cc3)n2N)c(C)c1	inactive
COc1cc2[nH]c(=S)n(Cc3ccc(F)cc3)c(=O)c2cc1OC	inactive
CCOc1ccc(/C=N/Nc2nncc(-c3ccccc3)n2)cc1OC	16.4 µM (active)
Cn1nc(C(F)(F)F)c(C(=O)Nc2cccc(C(F)(F)F)c2)c1SCc1ccc(Cl)cc1	16.4 µM (active)
O=C(CSc1nnc2c(n1)[nH]c1ccccc12)NC1CCCCC1	inactive
COc1ccc(C)cc1Nc1n[n+](-c2ccccc2)c(-c2cccc(Cl)c2Cl)s1	13 µM (active)
COc1ccc(NS(=O)(=O)c2ccc(N3CCN(CCO)CC3)c([N+](=O)[O-])c2)cc1	9.2 µM (active)
O=C(c1cnccn1)N1CCN(S(=O)(=O)c2cccc(Cl)c2)CC1	inactive
O=C(CN1CCN(c2ncccn2)CC1)Nc1ccccc1C(F)(F)F	inactive
Cc1ccc(C(=O)Nc2c(C(=O)NC(C)(C)C)oc3ccccc23)cc1	20.6 µM (active)
CC(NC(=O)c1ccc(S(=O)(=O)Nc2ccccc2)cc1)c1ccc(S(N)(=O)=O)cc1 (stereo not drawn)	inactive
CCCCNC(=O)Cn1nc(C)c(S(=O)(=O)N2CCOCC2)c1C	inactive
